Measurements: PubChem BioAssay (Tox21)
Unmarked numbers belong to inactive results. Calls come from the whole dose curve; as a rule, active = well fitted curve in the direction sought with a large enough effect in the repeat runs; inconclusive = weak or mixed curves; inactive = flat fitted curve, though single readings scatter.

experiment: qHTS assay to test for compound auto fluorescence at 535 nm (green) in HEK293 cell free culture (AID 720682); conditions: cell-free medium, green autofluorescence 485/535 nm, stronger effect = higher value; series mostly up to 91.3 µM; activity change: at the top concentration
Text: U.S. Tox21 Program National Center for Advancing Translational Sciences [NCATS] NIH Chemical Genomics Center [NCGC] U.S. Environmental Protection Agency [EPA] National Institutes of Environmental Health Sciences [NIEHS] National Toxicology Program [NTP] U.S. Food and Drug Administration [FDA] Tox21 Assay Overview: Compound auto fluorescence often interferes with screening of the compound library against various biological targets and signaling pathways. Some of these compounds may have fluorophoric properties. Such properties may interfere with the assay outputs resulting in false positives and/or negatives. To decrease such complications and ensure the compound activities are relevant in terms of biological response, the Tox21 10K compound library was screened for auto fluorescence. From the fluorophores used as reporter signals in our screening assays, the auto fluorescence equivalencies of compounds against three fluorophores have been evaluated: Triamterene, Fluorescein and Rose Bengal sodium for blue, green and red fluorescence, respectively. The fluorescence intensities were measured using Excitation/Emission wavelengths at 405/460nm, 485/535nm and 540/590nm for blue, green and red labels, respectively. This assay includes the green fluorescence data.
Tox21 Assay Protocol Summary: 5 uL of culture medium (DMEM containing 10% FBS) per well was dispensed into black wall/clear bottom 1536-well plates using a Multidrop Combi Dispenser (ThermoFisher Scientific, Waltham, MA). After 23 nL compound or DMSO vehicle was transferred into assay plate by a pintool work station (Kalypsys, San Diego, CA), fluorescence intensities in the assay plates were measured by an Envision (PerkinElmer, Shelton, CT) plate reader using three labels for measuring blue, green and red fluorescence at […] 460, 535 and 590nm respectively.
% is set by controls: 0 for no effect and ±100 for the full control effect.

| SMILES | activity change |
| --- | --- |
| FC(F)(Cl)C(F)(Cl)Cl | 0.21% |
| Cc1c(Cl)cccc1Nc1ccccc1C(=O)O | -0.107% [at 46 µM] |
| CS(C)=O | -0.0051% |
| C/C=C1\[C@H]2C=C(C)C[C@]1(N)c1ccc(=O)[nH]c1C2 | -0.0178% [at 46 µM] |
| CCCCCCCCCCCCCCCCN | 0.0295% [at 46 µM] |
| CCCC1CCCC(=O)O1 (stereo not given) | -0.0063% |
| COc1ccc(CN(CCN(C)C)c2ncccn2)cc1 | -0.0329% [at 46 µM] |
| CCC(CC)C(=O)O | 0.0278% |
| COc1ccc(/C=C/S(=O)(=O)NC(=O)c2ccc(C)cc2Cl)cc1 | -0.0058% |
| CC(=O)CC/C=C(\C)CC/C=C(\C)CC/C=C(\C)CCC=C(C)C | 0.0012% [at 46 µM] |
| CC(C)CC(C)(C)C | 0.0412% [at 95.7 µM] |
| CC(CCl)OC(C)CCl (stereo not given) | -0.0044% |
| C=CC(O)CCCCC (stereo not given) | -0.171% |
| Cc1cc(C)c(C)c(O)c1 | -0.0549% |
| CCC(C)CCCC(C)(C)O (stereo not given) | -0.057% |
| CCc1ccc(C(=O)C(C)CN2CCCCC2)cc1 (stereo not given) | 0.0032% [at 46 µM] |
| C[C@@H](O)[C@H]1C(=O)N2C(C(=O)O)=C(S[C@@H]3CN[C@H](CNS(N)(=O)=O)C3)[C@H](C)[C@H]12 | 0.0811% [at 46 µM] |
| CCOC(OCC)OCC | -0.0256% |
| CO[C@@H]1[C@@H](O[C@@H]2O[C@H](C)[C@@H](O[C@H]3C[C@@](C)(O)[C@@H](O)[C@H](C)O3)[C@H](N(C)C)[C@H]2O)[C@@H](CC=O)C[C@@H](C)[C@@H](O[C@@H]2CC[C@H](N(C)C)[C@@H](C)O2)/C=C/C=C/C[C@@H](C)OC(=O)C[C@H]1OC(C)=O | 0.0494% [at 46 µM] |
| CC/C=C/CCO | -0.0257% [at 95.7 µM] |

| SMILES | activity change |
| --- | --- |
| Nc1ccc(C(=O)Oc2ccccc2)c(O)c1 | -0.202% [at 46 µM] |
| O=Cc1ccc(Cl)c([N+](=O)[O-])c1 | -0.072% |
| CCOc1ccccc1O | -0.0204% |
| Cc1cc(N)n(-c2ccccc2)n1 | -0.0519% |
| CC(C)(O)C(=O)O | 0.0508% |
| N#CCCCC(C#N)CCC#N (stereo not given) | -0.0765% |
| CCCC(=O)OCCC(C)C | -0.131% |
| N#C[C@@H]1CC(F)(F)CN1C(=O)CNC1CC2CCC(C1)N2c1ncccn1 (stereo not given in full) | 0.207% |
| Cc1cccc(C)c1NC(=O)CN1CCCC1 | 0.0312% [at 46 µM] |
| CC1(COc2ccc(CC3SC(=O)NC3=O)cc2)CCCCC1 (stereo not given) | -0.0614% [at 46 µM] |
| COc1ccc(/C=C/c2cc(OC)cc(=O)o2)cc1 | -0.0996% [at 46 µM] |
| O=C(O)c1cccnc1Nc1cccc(C(F)(F)F)c1 | -0.0552% [at 46 µM] |
| NC(=O)c1cc[n+](CC2=C(C(=O)[O-])N3C(=O)[C@@H](NC(=O)Cc4cccs4)[C@H]3SC2)cc1 | 0.0615% [at 18.6 µM] |
| C[Si](C)(C)O[Si](C)(C)O[Si](C)(C)C | 0.0284% |
| CCCCOC(=O)C(C)Oc1ccc(Oc2ccc(C(F)(F)F)cn2)cc1 (stereo not given) | 0.0256% |
| CCCCCCCCS | 0.0074% [at 95.7 µM] |
| CC(C)(Cc1c[nH]c2ccccc12)NCC(O)COc1ccccc1C#N (stereo not given) | 0.0322% [at 46 µM] |
| CCCCCCCCCCCCSCCOCCO | -0.0095% [at 46 µM] |
| O=S(=O)(O)c1cc(Cl)c(Cl)cc1Cl | -0.0377% |
| O=P(c1ccccc1)(c1ccccc1)c1ccccc1 | 0.0211% |
